# Measurements from PubChem BioAssay.
# Test system: Inhibin beta A chain (activin A)
# Test: small molecules binding activin A – biochemical, small-molecule microarray, 635 nm fluorescence scan, primary screen (AID 1107);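 further: mouse activin A protein probed at 4.33 µg/mL on printed slides; score merges bound-protein fluorescence near 667 nm with spot signal-to-noise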
# Conditions: INHBA, higher = more signal
row,SMILES,composite z-score
1,CC(CO)N1C(=O)[C@@H]2C3C(=O)OCCC/C=C\[C@H]3OC23C=CCN(C(C)(C)C)C(=O)[C@@H]13 (stereo not given in full),0.0635
2,CN1C(=O)C2C=CC(C(O)c3ccccc3)N(N(c3ccccc3)c3ccccc3)C2C1=O (stereo not given),1.07
3,C=CCOC(=O)[C@H]1[C@@H]2C(=O)O[C@@H](c3ccccc3)[C@@H](c3ccccc3)N2[C@@H](c2ccc(OCCOC(=O)[C@@H]3C[C@@H]4C(=O)N[C@@H](CCCCNC(C)=O)C(=O)N4[C@@H]3c3ccc(O)cc3)cc2)[C@]12C(=O)Nc1ccccc12,0.152
4,C[C@H]1C2[C@H](Cc3ccccc3)NC(=O)[C@]23C(=O)N[C@H](Cc2ccccc2)C(=O)N2CCC[C@H]2C(=O)NC/C=C\C/C=C/C3[C@@H]2O[C@]12C (stereo not given in full),0.946
5,CC(C)C(O)C1C=CC2C(=O)NC(=O)C2N1Nc1ccc(Cl)cc1Cl (stereo not given),1.47
6,COC(=O)C(CC#Cc1ccc2c(c1)[C@]1(C(=O)N2)[C@H](C(=O)Nc2nc3ccccc3s2)[C@H]2C(=O)O[C@H](c3ccccc3)[C@H](c3ccccc3)N2[C@@H]1c1ccc(O)cc1)C(=O)OC,0.381
7,CC(C)C(O)C1C=CC2C(=O)N(c3ccccc3)C(=O)C2N1Nc1ccc([N+](=O)[O-])cc1 (stereo not given),0.85
8,CC(C)C[C@@H]1NC(=O)[C@@H]2C[C@H](C(=O)NCc3ccc(F)cc3)[C@H](c3cccc(OCCO)c3)N2C1=O,-0.19
9,CCCC[C@H]1OB(O)C[C@H]2C1=C(COC)C[C@H]1C(=O)N(C)C(=O)[C@H]12,0.687
10,COCCOC(=O)N1C(=O)[C@@]2(c3cc(C#Cc4ccc(OC)cc4)ccc31)[C@H](c1ccccc1OCCO)N1[C@H](c3ccccc3)[C@H](c3ccccc3)OC(=O)[C@H]1[C@@H]2C(=O)NC[C@H](O)c1ccccc1,0.53
11,CCOC(=O)C[C@H]1[C@H](OC(=O)c2ccc(C(=O)c3ccccc3)cc2)[C@@H](NC(=O)c2ccccc2)c2cc(OCCCO)ccc2N1C(=O)c1ccc2ccccc2n1,-0.136
12,O=C(c1ccccc1)N1C(=O)[C@@]2(Cc3ccccc31)N=C(c1ccc(OCCCO)cc1)O[C@H]2c1ccccc1,0.992
13,Cc1ccc(N2C(=O)c3ccccc3[C@@H](C(=O)NC3CC3)[C@@H]2c2ccc(CO)cc2)nc1,-0.314
14,[N-]=[N+]=Nc1ccccc1[C@@H]1OC(c2ccc(OCCCO)cc2)=N[C@]1(CCS(=O)(=O)c1ccccc1)C(N)=O,0.992
15,COC(=O)C(CC#Cc1ccc2c(c1)[C@]1(C(=O)N2)[C@H](C(=O)Nc2nc3ccccc3s2)[C@H]2C(=O)O[C@H](c3ccccc3)[C@H](c3ccccc3)N2[C@@H]1c1ccccc1OCCO)C(=O)OC,0.303
16,CCOC(=O)C[C@H]1[C@H](OC(=O)c2ccc(C(=O)c3ccccc3)cc2)[C@@H](NC(=O)CC(C)C)c2cc(OCCCO)ccc2N1C(=O)c1ccc2ccccc2n1,0.241
17,C=CC[C@]1(C(=O)NCc2ccccc2)N=C(c2ccc(OCCCO)cc2)O[C@H]1c1ccccc1N=[N+]=[N-],1.29
18,OCCCC1=CC(c2cccs2)N(Cc2cc3c(cc2Br)OCO3)CC1 (stereo not given),1.01

row,SMILES,composite z-score
1,COc1ccc(C#Cc2ccc3c(c2)[C@]2(C(=O)N3)[C@H](C(=O)Nc3nc4ccccc4s3)[C@H]3C(=O)O[C@H](c4ccccc4)[C@H](c4ccccc4)N3[C@@H]2c2ccc(O)cc2)cc1,1.09
2,NC(=O)[C@@H]1[C@H]2C(=O)O[C@H](c3ccccc3)[C@H](c3ccccc3)N2[C@H](c2ccc(O)cc2)[C@@]12C(=O)Nc1ccccc12,-0.638
3,CCCCC(CC)C(O)C1C=CC2C(=O)N(Cc3ccccc3)C(=O)C2N1n1cnnc1 (stereo not given),0.82
4,O=C1O[C@H](c2ccccc2)[C@H](c2ccccc2)N2[C@H]1[C@@H](C(=O)N1CCCCCCC1)[C@]1(C(=O)Nc3ccc(C#CCCO)cc31)[C@H]2c1ccccc1OCCO,1.84
5,C=CCNC(=O)[C@H]1[C@@H]2C(=O)O[C@@H](c3ccccc3)[C@@H](c3ccccc3)N2[C@@H](c2ccccc2OCCO)[C@]12C(=O)Nc1ccc(C#CCCO)cc12,0.479
6,COc1ccc(C#Cc2ccc3c(c2)[C@]2(C(=O)N3)[C@H](c3ccccc3OCCO)N3[C@H](c4ccccc4)[C@H](c4ccccc4)OC(=O)[C@H]3[C@@H]2C(=O)Nc2nc3ccccc3s2)cc1,0.322
7,CN1C(=O)C2C=CC(C(O)C3CC=CCC3)N(N(c3ccccc3)c3ccccc3)C2C1=O (stereo not given),1.87
8,O=C1O[C@@H](c2ccccc2)[C@@H](c2ccccc2)N2[C@@H](c3ccccc3OCCO)[C@]3(C(=O)Nc4ccccc43)[C@@H](C(=O)Nc3nc4ccccc4s3)[C@H]12,0.33
9,O=C1NC(=O)C2C1C=CC(C(O)c1cc(C(F)(F)F)cc(C(F)(F)F)c1)N2Nc1ccccn1 (stereo not given),1.33
10,O=C(N1CCCCC1)[C@]1(Cc2ccccc2)N=C(c2ccc(OCCCO)cc2)O[C@@H]1c1ccccc1,0.99
11,CC(C)c1ccc(NN2C(C(O)c3ccc(B(O)O)cc3)C=CC3C(=O)N(c4ccccc4)C(=O)C32)cc1 (stereo not given),0.849
12,NC(=O)NCC#Cc1ccc2c(c1)[C@]1(C(=O)N2)[C@H](c2ccc(O)cc2)N2[C@H](c3ccccc3)[C@H](c3ccccc3)OC(=O)[C@H]2[C@@H]1C(=O)O,-0.203
13,Cc1ccccc1C(O)C1C=CC2C(=O)N(c3ccccc3)C(=O)C2N1Nc1ccc(C(C)C)cc1 (stereo not given),0.625
14,COc1ccc(CCNC(=O)[C@@H]2c3ccccc3C(=O)N(Cc3ccccc3Cl)[C@H]2c2ccc(CO)cc2)cc1,0.674
15,O=C(NC1CC1)[C@@H]1c2ccccc2C(=O)N(Cc2ccccc2Cl)[C@H]1c1ccc(CO)cc1,1.17
16,Cc1nc2cc(Br)ccc2c(=O)o1,0.435
17,CCN(CC)c1ccc(N2CC=CC34O[C@@H]5C=CCCOC(=O)C5[C@H]3C(=O)N(CCCCCCO)[C@@H]4C2=O)cc1 (stereo not given in full),0.816
